According to PubChem BioAssay (NCATS):
Several values for one entry are separate records, joined by “and”; a condition that tells them apart may be missing. Equal entries are not always repeated. Records with an inconclusive call do not appear. A structure can be active in one record and inactive in another. Activity calls are given as the source filed them. The call rests on the fitted dose curve; in most records, active means well fitted curve in the direction sought with a large enough effect; inconclusive means small, poorly fitted or top-dose-only effect, or another doubt; inactive means no such curve, though single readings can be large; an effect the other way counts as inactive or inconclusive.

Columns and labels:
[1] = Viability qHTS for spleen associated tyrosine kinase inhibitor (SYKi) naive MV4-11 cells (AID 1963823); further: nearly all actives have a fitted effect of over 40% in size
Method in brief: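 Seeding of 500 SYKi-naive MV4-11 cells per well onto pre-dispensed compounds preceded a 72 hr incubation at 37 C. Luminescent CellTiter-Glo signal, read after 10 min at room temperature, reflected viable cells.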

[2] = Viability qHTS for spleen associated tyrosine kinase inhibitor (SYKi) drug resistant MV4-11 cells (AID 1963824); further: nearly all actives have a fitted effect of over 35% in size
Method in brief: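 SYK-inhibitor-resistant MV4-11 AML cells were seeded at 500 per well onto compound and cultured 72 hours (37 °C, 5% CO2). CellTiter-Glo was then added, and after 10 min at room temperature, luminescence gave viability.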

[3] = Quantitative highthroughput screen to assess conditional lethalithy of P12 Ichikawa cells grown in Human Plasma-Like Medium with dialyzed fetal bovine serum (HPLM+ds) (AID 1963879); conditions: Potency: viability; further: nearly all actives have a fitted effect of over 35% in size; on Viability: series mostly up to about 46 µM
Method in brief: (§1)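 Each medium arm—HPLM with 10% dialyzed FBS, or RPMI1640 with 5 mM glucose and 10% untreated or dialyzed FBS—was screened against an 11-point, 3-fold compound titration for 48 h at 37 °C, with CellTiter-Glo luminescence as endpoint.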

[4] = Quantitative highthroughput screen to assess conditional lethalithy of P12 Ichikawa cells grown in RPMI1640 with dialyzed fetal bovine serum (RPMI+ds) (AID 1963880); conditions: Potency: P12-Ichikawa viability; further: nearly all actives have a fitted effect of over 35% in size;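 on Viability: 100% = DMSO wells and 0% = empty wells on each plate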
Method in brief: as §1

[5] = Quantitative highthroughput screen to assess conditional lethalithy of P12 Ichikawa cells grown in RPMI1640 with untreated serum (RPMI+s) (AID 1963881); conditions: Potency: viability; further: nearly all actives have a fitted effect of over 35% in size;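 on Viability: series mostly up to about 46 µM; 100% = DMSO wells and 0% = empty wells without cells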
Method in brief: as §1

[6] = Quantitative highthroughput screen to assess conditional lethalithy of SEM cells grown in Human Plasma-Like Medium with dialyzed fetal bovine serum (HPLM+ds) (AID 1963882); further: nearly all actives have a fitted effect of over 35% in size; on Viability: series mostly up to about 46 µM
Method in brief: as §1

[7] = Quantitative highthroughput screen to assess conditional lethalithy of SEM cells grown in RPMI1640 with unreated serum (RPMI+s) (AID 1963883); further: nearly all actives have a fitted effect of over 35% in size;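 on Viability: 100% = DMSO wells and 0% = empty wells without cells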
Method in brief: as §1

[8] = Quantitative highthroughput screen to assess conditional lethalithy of SEM cells grown in RPMI1640 with dialyzed fetal bovine serum (RPMI+ds) (AID 1963884); further: nearly all actives have a fitted effect of over 35% in size;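 on Viability: series mostly up to about 46 µM; 100% = DMSO control wells and 0% = empty wells without cells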
Method in brief: as §1

[9] = Cellular viability qHTS for adrenocortical cancer (ACC) cell line SW-13 (AID 1963989); conditions: SW-13 ACC cells viability, CellTiter-Glo, 48 h; activity (max response): stronger effect = lower value; further: nearly all actives have a fitted effect of over 65% in size;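 on activity (max response): cells grown in serum-free medium with ITS supplement; on the % scale 0 is the no-effect control and ±100 the full control effect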
Method in brief: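 Luminescent ATP read-out (CellTiter-Glo, 20 min at room temperature) measured metabolically competent SW-13 cells after 48 h compound treatment. Final concentrations spanned up to 46 uM; bortezomib served as positive control.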

[10] = Cellular viability qHTS for adrenocortical cancer (ACC) cell line NCI-H295R (AID 1963990); further: nearly all actives have a fitted effect of over 60% in size
Method in brief: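 IC50 and maximal efficacy derive from four-parameter logistic modelling of titration curves, with reads scaled between DMSO-only wells (0%) and doxorubicin hydrochloride (100% inhibition). Compounds spanned up to 46 uM over 48 h.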

[11] = Quantitative highthroughput screen to assess conditional lethalithy of NOMO1 cells grown in Human Plasma-Like Medium with dialyzed fetal bovine serum (HPLM+ds) (AID 1963878); further: nearly all actives have a fitted effect of over 35% in size
Method in brief: as §1
Potency means the concentration at half of the fitted maximal effect.

SMILES	Potency [1]	Potency [2]	Potency [3]	Potency [4]	Potency [5]	Potency [6]	Potency [7]	Potency [8]	activity (max response) [9]	Potency [10]	Potency [9]	Potency [11]
COc1cc(-c2nn(C3CCC(N4CCN(C(C)=O)CC4)CC3)c3ncnc(N)c23)ccc1NC(=O)c1cc2ccccc2n1C (stereo not given)	inactive and 2.63 µM (active)	2950 nM (active)	inactive	inactive	inactive	inactive	inactive	inactive	-14.1% (inactive)	inactive		
COc1ccccc1N1CCN(CC(O)COc2cccc3ccccc23)CC1 (stereo not given)	inactive	inactive	inactive		13.2 µM (active)				-10.8% (inactive)	inactive		
CCn1cc(-c2ccnc3[nH]c(-c4cccc(CN(C)C)c4)cc23)c(-c2ccc(NC(=O)N(C)C)cc2)n1	103 nM (active) and 83.3 nM (active)	282 nM (active) and 235 nM (active)	0.0662 µM (active)	0.0833 µM (active)	0.0833 µM (active)		0.0469 µM (active)	0.059 µM (active)		12.6 µM (active)	17.8 µM (active)	
C[C@]12C=CC(=O)C=C1CC[C@@H]1[C@@H]2C(=O)C[C@@]2(C)[C@H]1CC[C@]2(O)C(=O)CO	inactive	inactive	inactive	inactive	inactive	inactive		inactive	-14.6% (inactive) and 1.01% (inactive)	inactive		
Cc1cc(Nc2cc(N3CCN(C)CC3)nc(Sc3ccc(NC(=O)C4CC4)cc3)n2)n[nH]1	46.1 nM (active)	29.1 nM (active)	0.332 µM (active)		0.296 µM (active)	0.418 µM (active)	0.372 µM (active)			15.8 µM (active)		
C[C@H](NC(=O)C(=O)Nc1ccccc1C(C)(C)C)C(=O)N[C@@H](CC(=O)O)C(=O)COc1c(F)c(F)cc(F)c1F	2350 nM (active)	1860 nM (active)	20.9 µM (active)	14.8 µM (active)	14.8 µM (active)	5.26 µM (active)	5.9 µM (active)	5.26 µM (active)				
CNC(=O)c1ccccc1Nc1nc(Nc2ccc(N3CCOCC3)cc2OC)ncc1Cl	184 nM (active) and 132 nM (active)	326 nM (active) and 296 nM (active)	8.33 µM (active)		6.62 µM (active)	2.09 µM (active)	1.87 µM (active)				5.62 µM (active)	
CC1=C(C(=O)Nc2cc3cn[nH]c3cc2F)C(c2ccc(Cl)cc2F)N=C(c2ccnc(Cl)c2)N1 (stereo not given)	4610 nM (active)	4.61 µM (active) and 5.9 µM (active)	20.9 µM (active)	20.9 µM (active)	18.7 µM (active)	16.6 µM (active)	18.7 µM (active)	16.6 µM (active)		25.1 µM (active)		
CC(C)n1cnc2c(NCCc3ccc(O)cc3)nc(-c3csc4ccccc34)nc21	14800 nM (active)	14800 nM (active)	3.72 µM (active)	13.2 µM (active)	14.8 µM (active)	13.2 µM (active)	7.43 µM (active)	5.26 µM (active)				
Cc1ccc(C(=O)Nc2ccc(CN3CCN(C)CC3)c(C(F)(F)F)c2)cc1C#Cc1cnc2cccnn12	inactive	5.3 nM (active)								4.47 µM (active)	3.16 µM (active)	0.935 µM (active)
Oc1ccc(-c2ccc(-c3cc(Nc4cccc(CNC5CC5)c4)n[nH]3)cc2)c(O)c1	833 nM (active)	461 nM (active)	2.35 µM (active)		2.35 µM (active)	1.66 µM (active)	4.69 µM (active)	7.43 µM (active)		10 µM (active)	25.1 µM (active)	
Cc1cc(C(=O)NOCCO)c(Nc2ccc(I)cc2F)n(C)c1=O	52.5 nM (active)	41.1 nM (active)	inactive	inactive	inactive	0.0662 µM (active)	inactive	0.0074 µM (active)		inactive		
O=C(Nc1ccc([N+](=O)[O-])cc1Cl)c1cc(Cl)ccc1O	920 nM (active) and 934 nM (active)	1.16 µM (active) and 742 nM (active)	3.72 µM (active)	2.96 µM (active)	2.35 µM (active)		1.18 µM (active)			224 nM (active) and 1 µM (active)	142 nM (active) and 447 nM (active)	
C[C@@H](Oc1cc(-n2cnc3ccc(CN4CCN(C)CC4)cc32)sc1C(N)=O)c1ccccc1C(F)(F)F	20.9 nM (active)	10.5 nM (active)	0.0296 µM (active)	0.0332 µM (active)	0.0332 µM (active)		0.0332 µM (active)				0.0501 µM (active)	
CC(C)C[C@H](NC(=O)c1cc2ccccc2s1)C(=O)N1CCN(C(=O)[C@H](CO)NS(=O)(=O)c2ccc(Cl)cc2Cl)CC1	20900 nM (active)	16600 nM (active)	inactive		inactive							
